“And” between values parts separate entries of the source, which are not always exact repeats. Identical values can stand only once. Inconclusive results are not listed. Unmarked numbers belong to inactive results. The source made the active and inactive calls. Calls come from the whole dose curve; as a rule, active = well fitted inhibition curve with a large enough effect; inconclusive = small, poorly fitted or top-dose-only effect; inactive = flat fitted curve, though single readings scatter.
% is set by controls: 0 for no effect and ±100 for the full control effect; potency is the fitted concentration of half-maximal effect.

The experiment deals with HEK293. The experiment is described as follows: Cytotoxic Profiling of Annotated Libraries Using Quantitative High-Throughput Screening (AID 1296008). Note: nearly all actives have a fitted effect of over 60% in size. Conditions: Five cell lines viability, CellTiter-Glo ATP luminescence, 48-72 h; max response: hits give low values. The source says:
Cell-based phenotypic screening is a commonly used approach to discover biological pathways, novel drug targets, chemical probes and high-quality hit-to-lead molecules. Many hits identified from high-throughput screening campaign are ruled out through a series of follow-up potency, selectivity/specificity, and cytotoxicity assays. Prioritization of molecules with little or no cytotoxicity for a more in-depth downstream evaluation influence the future direction of projects, so cytotoxicity profiling of the screening libraries at early stage is essential for increasing the likelihood of candidate success. […] For the annotated library, we also examined the primary targets and mechanistic pathways regularly associated with cell death. To our knowledge, this is the first study to use high-throughput screening to profile large libraries for cytotoxicity assessment in both normal and cancer cell lines. In summary, the results generated here constitutes a valuable resource for the scientific community and provides insight on identifying cytotoxic compounds with particular mechanisms of action, and prioritizing compounds with suitable cytotoxicity profile for further evaluation.
A pintool (Kalypsys) was used to transfer 23 nL of compound solution to the 1536-well assay plates. After 48 or 72 hr incubation at 37 degree Celsius, 5% CO2 and 95% humidity, 2.5 uL of CellTiter-Glo (Promega) was dispensed into each well using a dispenser (Aspect Automation, St. Paul, MN) with solenoid valves (Lee Valves, Westbrook CT). Plates were left at room temperature for 10 min before imaging the ATP-coupled luminescence using a ViewLux microplate imager (PerkinElmer, Waltham, MA).
(Cellular ATP, detected with luciferase, serves as a proxy for viable cell number.)
In the case of `CC(C)c1cccc(C(C)C)c1O`, the molecule was called inactive and the max response was -6.49%.

With `Oc1ccc(Cl)cc1`, the molecule was classed as inactive.

On to `NCCc1ccc(O)cc1`, for which the outcome was inactive.

Regarding `C[C@]12CC[C@@H]3c4ccc(OC(=O)N(CCCl)CCCl)cc4CC[C@H]3[C@@H]1CC[C@@H]2OP(=O)(O)O`, the max response was -12.2%.

With `CC(C)c1c(CN(C)C(C)Cc2ccccc2)n(C)n(-c2ccccc2)c1=O` (stereo unspecified), the Potency was 8.41 µM (active).

Consider `NC(=O)CS(=O)C(c1ccccc1)c1ccccc1` (stereo unspecified), for which the max response was 2.52%.

For the molecule `Nc1ccccc1C(=O)O`, the max response was -5.49%.

On to `CCc1cc2c(s1)-n1c(C)nnc1CN=C2c1ccccc1Cl`, for which the max response is -15.5%.

Turning to `O=C1OC(c2ccc(O)c(S(=O)(=O)O)c2)(c2ccc(O)c(S(=O)(=O)O)c2)c2c(Br)c(Br)c(Br)c(Br)c21`, the molecule was classed as inactive.

`CC(NC(C)(C)C)C(=O)c1cccc(Cl)c1` (stereo unspecified): the molecule was called inactive; the max response is -3.26% and -3.1%.

Regarding `CC(C)(C)NCC(O)c1ccccc1Cl` (stereo unspecified), the max response is -2.46%.

On to `Clc1ccccc1N1CCNCC1`, for which the molecule was called inactive.

`CC(=O)C1CCOC1=O` (stereo unspecified): the molecule was called inactive.

Take `CC(C)N(CCC(C(N)=O)(c1ccccc1)c1ccccn1)C(C)C` (stereo unspecified): the max response was -72.3%.

For the molecule `C[N+]1(CCF)[C@@H]2CC[C@H]1CC(OC(=O)C(O)(c1ccccc1)c1ccccc1)C2` (stereo partly specified), the max response is -5.81%.

`CC(C(=O)c1ccccc1)N(C)C` (stereo unspecified): the max response is -1.39%.

In the case of `O=P1(N(CCCl)CCCl)NCCCO1` (stereo unspecified), the max response was -27.8% and -15.3%.

In the case of `O=C(O)c1ccc(=O)[nH]c1`, the max response is -0.0722%.

Consider `CN1C(=O)COc2c(C(=O)NC3CN4CCC3CC4)cc(Cl)cc21` (stereo unspecified), for which the max response was -5.69% and -2.96%.

As to `CNC(C)(C)Cc1ccccc1`, the max response is -3.64%.

Take `CC(=O)NC1CCSC1=O` (stereo unspecified): the molecule was classed as inactive.

For the molecule `C=CCC1([C@H](C)CCC)C(=O)NC(=O)NC1=O`, the max response is 1.82%.

Take `CCOC(=O)CC(SP(=S)(OC)OC)C(=O)OCC` (stereo unspecified): the outcome was inactive.

`c1ccc2c(c1)sc1ccccc12`: the max response is 0.977%.

Consider `C#CC(O)(C=CCl)CC` (stereo unspecified), for which the max response is -13.2%.

On to `CC1(C)C(C=C(Cl)Cl)C1C(=O)OC(C#N)c1cccc(Oc2ccccc2)c1` (stereo unspecified), for which the max response was 2.42%.

As for `NC(=O)c1cc([N+](=O)[O-])cc([N+](=O)[O-])c1`, the max response is -2.7%.

For the molecule `COc1cc(OC)c(OC)cc1C=O`, the max response is -6.96% and the result was inactive.

`COC(=O)[C@@H](N)CCCN/C(N)=N/[N+](=O)[O-]`: the molecule was classed as inactive.

On to `C[C@H]1[C@@H]2Cc3ccc(O)cc3[C@@]1(C)CCN2C`, for which the max response is -19.5%.

In the case of `CCCCCCCCCC(=O)O[C@H]1CC[C@H]2[C@@H]3CCC4=CC(=O)CC[C@@H]4[C@H]3CC[C@]12C`, the max response was -2.03%.

On to `COc1c2c(cc3c1OCO3)CCN(C)C2`, for which the max response was -25.2%.

On to `COP(=S)(OC)Oc1ccc(S(=O)(=O)N(C)C)cc1`, for which the max response was -6.52%.

With `CCCCCN(C)CCC(O)(P(=O)(O)O)P(=O)(O)O`, the max response was -18.4%.

`CC(Cc1ccccc1)N(C)Cc1ccco1` (stereo unspecified): the max response was -5.17%.

In the case of `CCN(CCO)CCn1c(Cc2ccccc2)nc2c1c(=O)n(C)c(=O)n2C`, the max response was -6.17%.

`CN1C(=O)CCS(=O)(=O)C1c1ccc(Cl)cc1` (stereo unspecified): the max response is -9.62% and the molecule was classed as inactive.

The values above are taken from PubChem BioAssay (NCATS).
